Among the data in the antibiotic and cytotoxicity screens of Wong et al. (2023) are cytotoxicity call values, retold here.

About 1,500 (3.8%) of roughly 39,000 compounds were called active. This excerpt belongs to a sample that is enriched for actives.

The experiment deals with HSkMC (human skeletal muscle cells). Briefly: cytotoxicity call (relative viability < 0.9). The following applies: 10 µM.
For `C[C@@H]1CN([C@@H](C)CO)C(=O)c2cccc(NS(=O)(=O)c3ccc(F)cc3)c2O[C@H]1CN(C)S(=O)(=O)c1cccs1`, the cytotoxicity call was “inactive”.

For the compound `C[C@H](CO)N1C[C@H](C)[C@H](CN(C)C(=O)Nc2ccc3c(c2)OCO3)OCCCC[C@H](C)Oc2ccc(NC(=O)NC3CCCCC3)cc2C1=O`, the cytotoxicity call was “inactive”.

On to `COCC#Cc1cnc2c(c1)C(=O)N([C@H](C)CO)C[C@@H](C)[C@@H](CN(C)C(=O)c1cnccn1)O2`, for which the cytotoxicity call is “inactive”. As for `C[C@@H]1CCCCO[C@@H](CN(C)Cc2ccc(Cl)c(Cl)c2)[C@@H](C)CN([C@@H](C)CO)C(=O)c2cc(NC(=O)CCC(F)(F)F)ccc2O1`, the entry is “inactive”; as for `C[C@@H]1CN([C@@H](C)CO)C(=O)c2c(c3ccccc3n2C)-c2ccccc2CO[C@H]1CN(C)Cc1ccc(C(F)(F)F)cc1`, “active”. As for `c1ccc(CCNc2ccnc3cc4ccccc4cc23)cc1`, the entry is “active”.

`CN(c1c[nH]c(=O)[nH]c1=O)C1CCCCC1`: the cytotoxicity call was “inactive”.

For `C[C@@H]1CN([C@@H](C)CO)C(=O)c2cc(NC(=O)Nc3ccccc3)ccc2O[C@@H](C)CCCCO[C@@H]1CN(C)Cc1ccncc1`, the cytotoxicity call was “inactive”.

`C[C@H]1CN([C@@H](C)CO)C(=O)Cc2cc(NC(=O)Nc3ccc(C(F)(F)F)cc3)ccc2O[C@@H]1CN(C)Cc1ccc(Oc2ccccc2)cc1`: the cytotoxicity call was “active”. As for `O=C(C[C@@H]1CC[C@H]2[C@@H](COC[C@@H](O)CN2S(=O)(=O)c2cccc(Cl)c2)O1)NCCCN1CCOCC1`, the entry is “inactive”; as for `COc1ccc(S(=O)(=O)Nc2ccc3c(c2)C(=O)N([C@H](C)CO)C[C@@H](C)[C@H](CN(C)Cc2ccc(-c4ccccc4)cc2)O3)cc1`, “inactive”. The same measure for `Cc1noc(C)c1S(=O)(=O)N(C)C[C@@H]1Oc2ccc(NC(=O)NC3CCCCC3)cc2CC(=O)N([C@H](C)CO)C[C@H]1C`: “inactive”; for `Nc1ccc(-n2cc(CCC(=O)NO)nn2)cc1`: “inactive”. As for `Cc1ccc(S(=O)(=O)N(c2cccc(-n3cc(CCC(=O)NO)nn3)c2)S(=O)(=O)c2ccc(C)cc2)cc1`, the entry is “active”.

Regarding `C[C@H](CO)N1C[C@H](C)[C@@H](CN(C)C(=O)c2ccncc2)Oc2cc(-c3cccc(C#N)c3)ccc2S1(=O)=O`, the cytotoxicity call is “inactive”. On to `Cc1ccc(S(=O)(=O)Nc2ccc3c(c2)C(=O)N([C@H](C)CO)C[C@@H](C)[C@@H](CN(C)Cc2ccc(C(F)(F)F)cc2)OCCCC[C@H](C)O3)cc1`, for which the cytotoxicity call is “inactive”. Consider `O=C(C[C@H]1C=C[C@H](NC(=O)CN2CCOCC2)[C@@H](CO)O1)NC1CCCCC1`, for which the cytotoxicity call is “inactive”. The same measure for `C[C@@H]1CN([C@H](C)CO)C(=O)c2cc(NC(=O)Cn3cnnn3)ccc2O[C@H]1CN(C)C(=O)Nc1ccc2c(c1)OCO2`: “inactive”; for `Cc1nnc(SCC2=C(C(=O)O)N3C(=O)[C@@H](NC(=O)Cn4cnnn4)[C@H]3SC2)s1`: “inactive”; for `O=C(c1cc2n(n1)CCCO2)N1CC(O)C1`: “inactive”.

Consider `C[C@H]1CN([C@@H](C)CO)C(=O)c2cc(NS(=O)(=O)c3ccc(Cl)cc3)ccc2O[C@H]1CN(C)Cc1ccc(Cl)c(Cl)c1`, for which the cytotoxicity call was “active”.

On to `Cc1noc(C)c1NC(=O)Nc1ccc2c(c1)C(=O)N([C@H](C)CO)C[C@@H](C)[C@H](CN(C)C(=O)Nc1cccc3ccccc13)OCCCC[C@@H](C)O2`, for which the cytotoxicity call is “inactive”.

Regarding `Cc1cc(C)c2c(c1)[C@@H](N(Cc1cc(C(F)(F)F)cc(C(F)(F)F)c1)c1nnn(C)n1)CCCN2C[C@H]1CC[C@H](C(=O)O)CC1`, the cytotoxicity call was “active”. As for `CC[N+](C)(CC)Cc1ccccc1`, the entry is “inactive”; as for `CCOC(=O)CN1CCN(C=O)CC1`, “inactive”. Regarding `C[C@H]1CN([C@@H](C)CO)C(=O)c2cccc(NC(=O)Nc3ccc(C(F)(F)F)cc3)c2O[C@@H]1CN(C)C(=O)Nc1ccc2c(c1)OCO2`, the cytotoxicity call is “active”. The same measure for `C[C@@H]1CCCCO[C@H](CN(C)C(=O)Nc2ccc(F)cc2)[C@@H](C)CN([C@@H](C)CO)C(=O)c2cc(NC(=O)c3ccccc3)ccc2O1`: “inactive”; for `C[C@H]1CN([C@@H](C)CO)C(=O)c2cc(NC(=O)Nc3ccc(C(F)(F)F)cc3)ccc2O[C@H]1CN(C)S(=O)(=O)c1ccc(F)cc1`: “inactive”. As for `COc1ccc(NC(=O)N(C)C[C@H]2Oc3ccc(NC(=O)Nc4cccc5ccccc45)cc3C(=O)N([C@@H](C)CO)C[C@H]2C)cc1`, the entry is “inactive”; as for `C[C@H]1CN([C@@H](C)CO)C(=O)c2c(c3ccccc3n2C)-c2ccccc2CO[C@H]1CN(C)Cc1cccc(C(F)(F)F)c1`, “inactive”; as for `C[C@H]1CCCCO[C@@H](CN(C)C(=O)Nc2cccc3ccccc23)[C@@H](C)CN([C@@H](C)CO)C(=O)c2cc(NC(=O)C3CCCCC3)ccc2O1`, “inactive”. As to `C[C@@H]1CCCCO[C@@H](CN(C)Cc2ccc(Cl)c(Cl)c2)[C@@H](C)CN([C@H](C)CO)C(=O)c2cc(NC(=O)CCCN(C)C)ccc2O1`, the cytotoxicity call is “inactive”. As for `CCN(CC)C(=S)SSC(=S)N(CC)CC`, the entry is “active”. As for `C[C@H](CO)N1C[C@H](C)[C@@H](CN(C)C(=O)Nc2ccc(-c3ccccc3)cc2)OCc2ccccc2-c2ccccc2C1=O`, the entry is “inactive”; as for `C[C@H](CO)N1C[C@H](C)[C@@H](CN(C)C(=O)CCCN(C)C)OCCCC[C@H](C)Oc2ccc(NC(=O)Nc3ccc(C(F)(F)F)cc3)cc2C1=O`, “inactive”; as for `C[C@H]1CN([C@@H](C)CO)C(=O)c2cccc(NS(=O)(=O)c3cccs3)c2O[C@@H]1CN(C)Cc1ccc(Oc2ccccc2)cc1`, “inactive”. `O=C(O)c1cc(F)c2nc(N3[C@@H]4CC[C@H]3C[C@@H](OCc3c(-c5ccccc5OC(F)(F)F)noc3C3CC3)C4)sc2c1`: the cytotoxicity call was “inactive”.
